Experimental data reported in PubChem BioAssay (NCI).
About 83,000 compounds went through this panel and 20% of them were active in at least one assay; those are over-represented in the sample as a whole.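 Activity criterion: percent growth below 10, measured after cells in 96-well plates were exposed to a single compound concentration for 48 hours.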 Calls of active or inactive are those of the source.

Assays:
Assay in all cases: NCI-60 one-dose screen, 48 h (100 = growth as untreated, 0 = no growth, -100 = all killed)
Conditions in all cases: 10 µM unless noted
DU-145 prostate = system: DU-145 prostate
K-562 leukemia = system: K-562 leukemia
MALME-3M melanoma = system: MALME-3M melanoma
MDA-MB-231 breast = system: MDA-MB-231 breast
RXF 393 renal = system: RXF 393 renal
SF-268 CNS = system: SF-268 CNS
SF-295 CNS = system: SF-295 CNS
SF-539 CNS = system: SF-539 CNS
UACC-257 melanoma = system: UACC-257 melanoma
M14 melanoma = system: M14 melanoma
HCT-15 colon = system: HCT-15 colon
HT29 colon = system: HT29 colon
SNB-75 CNS = system: SNB-75 CNS
SNB-19 CNS = system: SNB-19 CNS
U251 CNS = system: U251 CNS
PC-3 prostate = system: PC-3 prostate
SK-MEL-5 melanoma = system: SK-MEL-5 melanoma
UACC-62 melanoma = system: UACC-62 melanoma
LOX IMVI melanoma = system: LOX IMVI melanoma
SK-MEL-28 melanoma = system: SK-MEL-28 melanoma

Measured: growth

Nn1c(=O)n(-c2cccc(C(F)(F)F)c2)c(=O)c2cc(-c3ccc(F)cc3F)ccc21
active: K-562 leukemia 6.85% | MALME-3M melanoma -17.2% | MDA-MB-231 breast -10.2% | RXF 393 renal 3.65% | SF-295 CNS -4.06% | UACC-257 melanoma -8.9% | SNB-75 CNS -16.5% | SNB-19 CNS 9.55% | U251 CNS 5.07% | PC-3 prostate -3.92% | SK-MEL-5 melanoma -51.6% | UACC-62 melanoma 1.73% | LOX IMVI melanoma 0.654%
inactive: DU-145 prostate 24.4% | SF-268 CNS 17.8% | SF-539 CNS 19.4% | M14 melanoma 17.1% | HCT-15 colon 10.6% | HT29 colon 60.8% | SK-MEL-28 melanoma 28%

CCNCCOc1ccc(/C(=C(/CC)c2ccc(Cl)cc2)c2ccc(OCCCN(C)C)cc2)cc1
active: DU-145 prostate -91.7% | K-562 leukemia 0.0244% | MALME-3M melanoma -85.1% | MDA-MB-231 breast -87.2% | RXF 393 renal -92.1% | SF-268 CNS -66.7% | SF-295 CNS -85.8% | SF-539 CNS -93.9% | UACC-257 melanoma -82.8% | M14 melanoma -86.9% | HCT-15 colon -84.8% | HT29 colon -36.4% | SNB-75 CNS -71.1% | SNB-19 CNS -86% | U251 CNS -70.7% | PC-3 prostate -56.4% | SK-MEL-5 melanoma -95.2% | UACC-62 melanoma -90% | LOX IMVI melanoma -89.2% | SK-MEL-28 melanoma -94.3%

Brc1cccc(-c2cc(-c3cnc4c(c3)OCCO4)n[nH]2)c1
inactive: DU-145 prostate 70.4% | K-562 leukemia 16.6% | MALME-3M melanoma 37% | MDA-MB-231 breast 68.8% | RXF 393 renal 47.9% | SF-268 CNS 76.5% | SF-295 CNS 51.5% | SF-539 CNS 47.6% | UACC-257 melanoma 73.2% | M14 melanoma 27.1% | HCT-15 colon 21.1% | HT29 colon 18.8% | SNB-75 CNS 46.9% | SNB-19 CNS 59.8% | U251 CNS 43.3% | PC-3 prostate 79.1% | SK-MEL-5 melanoma 24.2% | UACC-62 melanoma 55.5% | LOX IMVI melanoma 37.1% | SK-MEL-28 melanoma 59%

COc1cccc2c1C=CC1(O2)Oc2cccc(OC)c2C=C1C (stereo not given)
inactive: DU-145 prostate 31.5% | MALME-3M melanoma 60.4% | SF-268 CNS 55.3% | UACC-257 melanoma 73.9% | HCT-15 colon 24.9% | SNB-19 CNS 22.8% | U251 CNS 16.8% | PC-3 prostate 31.4% | SK-MEL-5 melanoma 24.6% | UACC-62 melanoma 13.1% | LOX IMVI melanoma 24.5% | SK-MEL-28 melanoma 58.4%
active: K-562 leukemia 8.28% | MDA-MB-231 breast 0.892% | RXF 393 renal -18.2% | SF-295 CNS 6.46% | SF-539 CNS -9.43% | M14 melanoma 1.02% | HT29 colon 6.27% | SNB-75 CNS -8.19%

COc1ccc(/C=N\NC(=O)c2cnn(CC(O)c3ccccc3)c2N)cc1OCc1ccc(Cl)cc1 (stereo not given)
inactive: DU-145 prostate 55.3% | K-562 leukemia 60.2% | MALME-3M melanoma 65.2% | MDA-MB-231 breast 67% | RXF 393 renal 41.8% | SF-268 CNS 91.6% | SF-295 CNS 56.9% | SF-539 CNS 69.4% | UACC-257 melanoma 85% | M14 melanoma 68.4% | HCT-15 colon 70.5% | HT29 colon 90.6% | SNB-75 CNS 60.8% | SNB-19 CNS 68.2% | U251 CNS 60.6% | PC-3 prostate 63.6% | SK-MEL-5 melanoma 92.2% | UACC-62 melanoma 81.1% | LOX IMVI melanoma 54.6% | SK-MEL-28 melanoma 71.4%

Cc1nc(/N=C(N)/N=C(\N)c2cccc(Br)c2)sc1C
active: SF-295 CNS 8.89%
inactive: DU-145 prostate 57.9% | K-562 leukemia 15.9% | MALME-3M melanoma 62% | MDA-MB-231 breast 76.5% | RXF 393 renal 56.9% | SF-268 CNS 80% | SF-539 CNS 37.8% | UACC-257 melanoma 88.3% | M14 melanoma 47.1% | HCT-15 colon 25.1% | HT29 colon 17.8% | SNB-75 CNS 62.9% | SNB-19 CNS 42.9% | U251 CNS 47% | PC-3 prostate 59.8% | SK-MEL-5 melanoma 69.8% | UACC-62 melanoma 28.1% | LOX IMVI melanoma 43.5% | SK-MEL-28 melanoma 72.8%

COc1ccc(-c2c3c(cn2Cc2cccc(OC)c2)-c2oncc2CCC3)cc1
inactive: DU-145 prostate 101% | K-562 leukemia 85.6% | MALME-3M melanoma 95.6% | MDA-MB-231 breast 101% | RXF 393 renal 111% | SF-268 CNS 99.5% | SF-295 CNS 97% | SF-539 CNS 97.8% | UACC-257 melanoma 96.6% | M14 melanoma 91.6% | HCT-15 colon 95.1% | HT29 colon 109% | SNB-75 CNS 103% | SNB-19 CNS 93.4% | U251 CNS 93.2% | PC-3 prostate 85.4% | SK-MEL-5 melanoma 100% | UACC-62 melanoma 79.3% | LOX IMVI melanoma 95.2% | SK-MEL-28 melanoma 110%

Cc1ccc2c(n1)C(=O)C(Cl)=C(Nc1cccc(C)c1C)C2=O
inactive: HT29 colon 87.6% | SNB-75 CNS 61.2% | SNB-19 CNS 13.3% | PC-3 prostate 12.4%
active: DU-145 prostate -11% | K-562 leukemia -2.38% | MALME-3M melanoma -5.61% | MDA-MB-231 breast -1.12% | RXF 393 renal 7.14% | SF-268 CNS 2.79% | SF-295 CNS -52.6% | SF-539 CNS -55.9% | UACC-257 melanoma -77.5% | M14 melanoma -29.2% | HCT-15 colon 9.66% | U251 CNS -7.55% | SK-MEL-5 melanoma -66.1% | UACC-62 melanoma 0.0061% | LOX IMVI melanoma -21.1% | SK-MEL-28 melanoma 6.66%

O=C(NCCNc1cc(-c2cn(-c3ccccc3)nc2-c2cccc(O)c2)ccn1)Nc1cc(C(F)(F)F)cc(C(F)(F)F)c1
inactive: DU-145 prostate 106% | K-562 leukemia 86.9% | MALME-3M melanoma 90.6% | MDA-MB-231 breast 92.9% | RXF 393 renal 86.7% | SF-268 CNS 88.8% | SF-295 CNS 89.8% | SF-539 CNS 89.3% | UACC-257 melanoma 101% | M14 melanoma 89% | HCT-15 colon 100% | HT29 colon 95.7% | SNB-75 CNS 75.4% | SNB-19 CNS 97% | U251 CNS 86.8% | PC-3 prostate 80.7% | SK-MEL-5 melanoma 96.8% | UACC-62 melanoma 94.1% | LOX IMVI melanoma 88% | SK-MEL-28 melanoma 96.9%

CS(=O)(=O)c1nccc(-c2c(-c3cccc(OCc4ccc(Cl)c(C(F)(F)F)c4)c3)nc3sccn23)n1
active: DU-145 prostate -25% | HCT-15 colon -30.7% | LOX IMVI melanoma -75.9%
inactive: K-562 leukemia 14.2% | MALME-3M melanoma 88.3% | MDA-MB-231 breast 84.4% | RXF 393 renal 78% | SF-268 CNS 104% | SF-295 CNS 95% | SF-539 CNS 93.3% | UACC-257 melanoma 66.9% | M14 melanoma 72.9% | HT29 colon 95.8% | SNB-75 CNS 108% | SNB-19 CNS 58.6% | U251 CNS 98.3% | PC-3 prostate 86.5% | SK-MEL-5 melanoma 97.2% | UACC-62 melanoma 87.5% | SK-MEL-28 melanoma 50.5%

COC(=O)CCCNCCCn1ccc2cc(NCc3cccc(-c4ccccc4)c3C)ccc21
active: K-562 leukemia -1.36% | LOX IMVI melanoma 4.91%
inactive: DU-145 prostate 86.2% | MALME-3M melanoma 75.2% | MDA-MB-231 breast 68.3% | RXF 393 renal 71.9% | SF-268 CNS 82.9% | SF-295 CNS 64.5% | SF-539 CNS 77.8% | UACC-257 melanoma 81.6% | M14 melanoma 68.1% | HCT-15 colon 55.5% | HT29 colon 90.7% | SNB-75 CNS 68.9% | SNB-19 CNS 82.4% | U251 CNS 64.8% | PC-3 prostate 58.4% | SK-MEL-5 melanoma 92.8% | UACC-62 melanoma 83.4% | SK-MEL-28 melanoma 75.9%

Cc1cc2nc(C(Cl)Cl)nc(-c3ccc(S(=O)(=O)N(C)C)cc3)n2n1
inactive: DU-145 prostate 45.1% | K-562 leukemia 14.1% | MALME-3M melanoma 17.3% | MDA-MB-231 breast 12.6% | RXF 393 renal 59.5% | SF-268 CNS 67.6% | SF-295 CNS 66.3% | SF-539 CNS 69.4% | UACC-257 melanoma 87% | M14 melanoma 37.1% | HT29 colon 18% | SNB-75 CNS 55.5% | SNB-19 CNS 58.4% | U251 CNS 39.2% | PC-3 prostate 67.4% | SK-MEL-5 melanoma 80.3% | UACC-62 melanoma 68.5% | LOX IMVI melanoma 17.7% | SK-MEL-28 melanoma 59.3%
active: HCT-15 colon 5.58%

CS(=O)(=O)c1ccc(/C(=N/N=C(N)N)c2ccc(F)cc2)cc1
inactive: DU-145 prostate 106% | K-562 leukemia 25.1% | MALME-3M melanoma 97.4% | MDA-MB-231 breast 105% | RXF 393 renal 86.1% | SF-268 CNS 78.9% | SF-295 CNS 71% | SF-539 CNS 99.5% | UACC-257 melanoma 76.9% | M14 melanoma 67.2% | HCT-15 colon 74.9% | HT29 colon 91.5% | SNB-75 CNS 94.6% | SNB-19 CNS 63% | U251 CNS 67.2% | PC-3 prostate 73.9% | SK-MEL-5 melanoma 82.8% | UACC-62 melanoma 74.6% | LOX IMVI melanoma 54.4% | SK-MEL-28 melanoma 95.5%

CC(=C(c1ccc(OCCN2CCCC2)cc1)c1ccc(OCCN2CCCC2)cc1)c1ccc(Cl)cc1
active: K-562 leukemia -43.6% | MALME-3M melanoma -85.9% | MDA-MB-231 breast -68.1% | RXF 393 renal -74.7% | SF-268 CNS -23.1% | SF-295 CNS -63.7% | SF-539 CNS -87.1% | UACC-257 melanoma -73.6% | M14 melanoma -84.5% | HCT-15 colon -73% | HT29 colon -59.2% | SNB-19 CNS -48.8% | U251 CNS -75.1% | PC-3 prostate -26.9% | SK-MEL-5 melanoma -94.9% | UACC-62 melanoma -64.7% | LOX IMVI melanoma -86.5% | SK-MEL-28 melanoma -82.5%
inactive: DU-145 prostate 25.8% | SNB-75 CNS 45.8%

CCCCCCNC(=O)Oc1ccc(/C(=C(/C)c2ccc(Cl)cc2)c2ccc(OCCN3CCCCCC3)cc2)cc1
inactive: DU-145 prostate 86.3% | MALME-3M melanoma 75.4% | MDA-MB-231 breast 76.1% | RXF 393 renal 44.1% | SF-268 CNS 77.2% | SF-295 CNS 70% | SF-539 CNS 67% | UACC-257 melanoma 75.1% | M14 melanoma 30.9% | HT29 colon 21.3% | SNB-75 CNS 99.6% | SNB-19 CNS 68.4% | U251 CNS 55.8% | PC-3 prostate 49.2% | SK-MEL-5 melanoma 73.6% | UACC-62 melanoma 63.8% | LOX IMVI melanoma 32.8% | SK-MEL-28 melanoma 84%
active: K-562 leukemia 8.93% | HCT-15 colon 9.59%
